Measurements taken from PubChem BioAssay AID1626 (SRMLSC, 2009).
Out of some 220,000 compounds screened, about 2,000 (0.91%) were called active. Another 2% or so got no clear call; they are omitted. Only a sample is shown. Results with a measured potency or affinity are listed apart. Unmarked numbers belong to inactive results. Rule as the data show it: inconclusive = inhibition above about 80% without an active follow-up result; inactive = below that; test concentration not stated here.

assay: M. tuberculosis H37Rv growth inhibitors, H37Rv strain (AID 1626); settings: stronger effect = higher value, concentration not given here;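 also: bacteria incubated seven days before Alamar blue readout; 0% = bacteria only wells and 100% = bacteria with antibiotic wells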

First: COC(=O)C1=C(c2cc3ccccc3o2)C[C@@H]2CC[C@H]1N2C(=O)NC(C)C
Second: CCOc1ccccc1NC(=O)C1CCCN(S(=O)(=O)c2ccc(OC)c(C)c2)C1 (centres undefined)
The inhibition of the first is higher: 19.5% for the first, -3.35% for the second.

Compared with `Cn1c(NCc2ccco2)nc2c1c(=O)n(Cc1ccc(Cl)cc1)c(=O)n2C`, `Cn1c(NCc2ccco2)nc2c1c(=O)n(Cc1ccc(Cl)c(Cl)c1)c(=O)n2C` is lower in inhibition: 7.2% for the first, 6.79% for the second.

Compared with `COc1ccc(CNc2nc3c(c(=O)n(Cc4ccc(Br)cc4)c(=O)n3C)n2C)cc1`, `Cn1c(NCc2ccccc2)nc2c1c(=O)n(Cc1ccccc1)c(=O)n2C` is lower in inhibition: 34.1% for the first, -5.24% for the second.

Going from `CC(C)c1nnc(N2C(=O)c3oc4ccccc4c(=O)c3C2c2ccco2)s1` (centres undefined) to `NC(=O)c1oc2ccccc2c1NC(=O)c1nc2ccccc2s1`, the inhibition rises from -6.42% to -3.12%.

First: CC(=O)c1ccc(NC(=O)CSc2nnc(Cn3cnc4ccccc43)o2)cc1
Second: O=C(Nc1ccc(F)cc1)Nc1nnc(-c2ccccc2)o1
The inhibition of the first is higher: -0.74% for the first, -7.42% for the second.

Going from `CCc1cc2cc3c(cc2nc1SCC(=O)Nc1nnc(C)s1)OCCO3` to `O=C(Nc1ccc2c(c1)OCCO2)c1cccc(S(=O)(=O)N2CCOCC2)c1`, the inhibition rises from -4.07% to 2.68%.

Going from `COc1ccc(C(CCNCc2ccc(OC)c(OC)c2)c2ccc(F)cc2)cc1` (centres undefined) to `COc1ccc(CNCCC(c2ccc(F)cc2)c2ccc(OC)cc2)cc1` (centres undefined), the inhibition rises from 2.06% to 41.6%.

Compared with `COc1ccc(C(CCNCc2ccccc2)c2ccc(F)cc2)cc1` (centres undefined), `COc1ccc(CNCCC(c2ccc(OC(C)C)cc2)C(C)C)cc1OC` (centres undefined) is higher in inhibition: -2.55% for the first, 45.4% for the second.

Going from `COc1ccccc1Nc1nc(N)nc(CSC(=S)N2CCCCC2)n1` to `c1ccc2c(NCC3CCCO3)nc(N3CCOCC3)nc2c1` (centres undefined), the inhibition falls from 5.54% to -4.2%.

Compared with `CCCc1nnc(SCC(=O)N2CCCCC2C)n1CC` (centres undefined), `CCOC(=O)CSc1nnc(-c2cccc(Cl)c2)n1CC` is higher in inhibition: -2.59% for the first, -1.18% for the second.

Compared with `CCOc1ccc(-c2ccc(SCC(=O)NCC3CCCO3)nn2)cc1` (centres undefined), `CCCOC(=O)CSc1nnc(-c2ccccc2Cl)o1` is higher in inhibition: 3.18% for the first, 42.3% for the second.

First: Cc1cc(=O)[nH]c(SCC(=O)Nc2ccccc2C)n1
Second: O=C(CSc1nc2ccccc2o1)c1cc2ccccc2oc1=O
The inhibition of the first is lower: -0.5% for the first, 1.02% for the second.

First: COc1ccccc1NS(=O)(=O)c1cccc(C(=O)N/N=C(\C)c2ccc(-n3ccnc3)cc2)c1
Second: COc1cccc(NC(=O)c2cc(-c3cccnc3)nc3c(Cl)cccc23)c1
The inhibition of the first is lower: -7.54% for the first, -0.99% for the second.

Compared with `C/C(O)=C(/C#N)c1nc2ccccc2[nH]1`, `N#CCSc1nc2ccccc2o1` is lower in inhibition: 10.1% for the first, -5.91% for the second.

First: c1ccc2c(N3CCOCC3)nc(N3CCOCC3)nc2c1
Second: O=C(O)C1CCN(c2nc(-c3ccccc3)nc3c2oc2ccccc23)CC1
The inhibition of the first is lower: -0.04% for the first, 2.63% for the second.

Going from `CCCCNS(=O)(=O)c1ccc2nc(-c3cccnc3)cc(C(=O)NCCCN(CC)CC)c2c1` to `Cc1cc(NC(=O)c2cc(-c3cccnc3)nc3c(C)c(C)ccc23)no1`, the inhibition rises from -1.2% to 13.3%.

Compared with `Cc1ccc(CNC(=O)C2CCCN(Cc3cnn(-c4ccccc4)c3-n3cccc3)C2)cc1` (centres undefined), `O=C(NCc1ccccc1)c1ccc(CNc2c(N3CCCC3)c(=O)c2=O)cc1` is higher in inhibition: 3.25% for the first, 3.31% for the second.

First: COc1ccc(CNc2ncnc3cc(Cl)ccc23)cc1OC
Second: COc1cccc(CNc2ncnc3cc(Cl)ccc23)c1
The inhibition of the first is higher: 3.34% for the first, 2.79% for the second.

Compared with `COc1ccc(C(=O)C(CCC(CNC(C)(C)C)C(=O)c2ccc(OC)cc2)CNC(C)(C)C)cc1` (centres undefined), `COc1ccc(C(=O)/C=C2\Sc3ccccc3N2C)cc1` is lower in inhibition: 3.24% for the first, -4.42% for the second.

First: O=C(OCC#CCSc1nc2ccccc2s1)c1ccco1
Second: O=C(Nc1ccccc1)c1nc2ccccc2s1
The inhibition of the first is higher: 74.1% for the first, 27.8% for the second.

Compared with `O=C(CSc1nc2ccccc2o1)N1CCN(C(=O)c2ccco2)CC1`, `O=C(COc1ncnc2sccc12)N1CCN(C(=O)c2ccco2)CC1` is lower in inhibition: 8.7% for the first, -7.61% for the second.

Compared with `c1ccc2c(c1)c1c3n2CCNC3CCC1` (centres undefined), `Cc1ccc2c(c1)c1c3n2CCCNC3CCC1` (centres undefined) is lower in inhibition: 3.79% for the first, 3.76% for the second.

Compared with `COc1cc(OC)cc(C(=O)Nc2ccc(-c3nc4ccccc4o3)cc2)c1`, `COc1cc(OC)cc(C(=O)Nc2ccc(-c3nc4ccccc4o3)c(O)c2)c1` is higher in inhibition: 16% for the first, 66.5% for the second.

Compared with `CCOC(=O)C(=O)Nc1nc(-c2ccccc2)c(-c2ccccc2)o1`, `CC(=O)Nc1nc(-c2ccccc2)c(-c2ccccc2)o1` is higher in inhibition: -0.88% for the first, 56.4% for the second.

Going from `COc1cccc(C(=O)Nc2c(F)c(F)c(F)c(F)c2F)c1` to `COc1cccc(C(=O)Nc2ccccc2)c1`, the inhibition falls from 0.52% to -3.26%.

Going from `CCCCCCN1C=C/C(=C\C=C(C#N)C#N)c2ccccc21` to `COc1cc(OC)cc(C(=O)/C=C2\Sc3ccccc3N2C)c1`, the inhibition falls from 34.9% to -9.58%.

Going from `COc1ccccc1NC(=S)N(CCCN(C)C)Cc1cc2cc3c(cc2[nH]c1=O)OCO3` to `CC1(C)CC(N=Cc2c(O)n(Cc3ccc4c(c3)OCO4)c(=O)c3ccccc23)CC(C)(C)N1`, the inhibition rises from -2.36% to 15%.

Compared with `CCOC(=O)CN1CC23C=CC(O2)C(C(=O)Nc2ccc(F)c(C)c2)C3C1=O` (centres undefined), `CCCCNC(=O)COC(=O)c1ccc(C)c(NC(=O)c2ccco2)c1` is higher in inhibition: -11.9% for the first, -7% for the second.

Compared with `CCN1CCN(C(=O)C(=O)c2c(C)[nH]c3ccccc23)CC1`, `Cc1cc(C)c2nc(N3CCC(C(=O)N4CCN(C(=O)c5ccco5)CC4)CC3)sc2c1` is lower in inhibition: 0.56% for the first, -2.47% for the second.

Going from `O=C(CSc1nnc(CCCN2C(=O)c3cccc4cccc(c34)C2=O)n1-c1ccccc1)N1CCN(CCO)CC1` to `NC(=O)C1CCN(c2nc(-c3ccccc3)nc3c2oc2ccccc23)CC1`, the inhibition rises from -10.9% to 0.65%.

First: O=C1Nc2cc(Cl)cnc2N2CCCC12 (centres undefined)
Second: O=[N+]([O-])c1ccc(N2CCC(O)CC2)nc1
The inhibition of the first is higher: 2.46% for the first, -4.33% for the second.

Going from `CCN(CC)CCCNC(=O)Cn1nc([N+](=O)[O-])c(Cl)c1C` to `O=c1oc2ccccc2c(NCCO)c1[N+](=O)[O-]`, the inhibition rises from -1.51% to 0.19%.

First: CC1CCN(C(=O)c2ccc(CNc3c(N4CCCC4)c(=O)c3=O)cc2)CC1
Second: CCOC(=O)C1CCCN(C(=O)c2ccc(CNc3c(N4CCC(C)CC4)c(=O)c3=O)cc2)C1 (centres undefined)
The inhibition of the first is higher: 78.3% for the first, 0.97% for the second.

Compared with `Cc1ccc(CNC(=O)c2ccc(CNc3c(N4CCCC4)c(=O)c3=O)cc2)cc1`, `CC1CCN(c2c(NCc3ccc(C(=O)N4c5ccccc5CC4C)cc3)c(=O)c2=O)CC1` (centres undefined) is lower in inhibition: 8.62% for the first, 7.17% for the second.

Going from `Cc1cccc(N2CCN(C(=O)c3ccc(CNc4c(N5CCC(C)CC5)c(=O)c4=O)cc3)CC2)c1C` to `COc1ccc(CCNC(=O)C2CCC(CNc3c(N4CCCC4)c(=O)c3=O)CC2)cc1OC` (centres undefined), the inhibition falls from 73.1% to -2.59%.

Going from `Cc1cc(C)cc(NC(=O)C2CCCC2)c1` to `Cc1cc(C)c(S(=O)(=O)N2CCC(C(=O)NCc3ccc(Cl)cc3Cl)CC2)c(C)c1`, the inhibition rises from -9.17% to 4.79%.

First: CCOC(=O)C1CCN(c2nc(-c3ccccc3)nc3c2oc2ccccc23)CC1
Second: OCCN(CCO)c1nc(-c2ccccc2)nc2c1oc1ccccc12
The inhibition of the first is higher: 25.5% for the first, 0.94% for the second.

First: COc1ccc(NC(=S)NCc2ccc(S(N)(=O)=O)cc2)c(OC)c1
Second: COc1ccc(CNC(=O)COC(=O)c2cncc(Br)c2)cc1
The inhibition of the first is higher: 6.58% for the first, -4.32% for the second.

Compared with `O=C(NC1CCCC1)C(c1ccc(N2CCOCC2)cc1)N(Cc1ccccc1)C(=O)c1ccco1` (centres undefined), `COC(=O)[C@@H]1CCCN1Cc1c(C(=O)N2CCOCC2)nc2c(C)cccn12` is higher in inhibition: -11.4% for the first, -6.22% for the second.

Compared with `O=c1c(C(c2ccccc2)c2c(O)nc3n(c2=O)CCCS3)c(O)nc2n1CCCS2`, `O=c1c2ccccc2c(C=NCCCN2CCOCC2)c(O)n1Cc1ccc2c(c1)OCO2` is lower in inhibition: 7.37% for the first, 4.72% for the second.

First: O=S(=O)(c1ccccc1Br)N1CCC(O)(c2cccnc2)CC1
Second: O=C(Nc1nnc(-c2cccnc2)o1)c1ccccc1Cl
The inhibition of the first is lower: -4.98% for the first, 4.74% for the second.

Compared with `O=C(Nc1nnc(-c2ccccc2)o1)Nc1ccc(F)cc1F`, `O=C(Nc1ccccc1)Nc1nnc(-c2ccccc2)o1` is lower in inhibition: 7.77% for the first, 6.54% for the second.

Compared with `COc1ccc(CNC(=O)c2cnccn2)cc1`, `COc1ccc(N(C(C)C(=O)Nc2cccnc2)S(C)(=O)=O)cc1` (centres undefined) is lower in inhibition: -0.78% for the first, -6.21% for the second.

Going from `O=C(c1ccccc1-n1cccc1)N1N=C(C(F)F)CC1(O)C(F)F` (centres undefined) to `CCOC(=O)C(C)Sc1ncc(-c2ccccc2)cn1` (centres undefined), the inhibition falls from -5.84% to -6.07%.

Compared with `Cc1ccc2occ(/C=N/NC(N)=S)c(=O)c2c1`, `Cc1ccc(-c2cc(C(=O)Nc3cc(C)on3)c3ccccc3n2)cc1` is higher in inhibition: -2.35% for the first, 6.46% for the second.

First: Cc1nc2cc(O)ccc2n1C
Second: CC(C)OC(=O)CSc1nnc(-c2ccc(Cl)cc2Cl)n1N
The inhibition of the first is higher: -5.57% for the first, -12.6% for the second.

Compared with `COc1ccc(CNC(=O)c2cc(-c3ccncc3)nc3c(C)cc(C)cc23)cc1OC`, `O=C(NCc1cccc(Cl)c1)c1cc(COc2ccc3ncccc3c2)on1` is higher in inhibition: 6.31% for the first, 58.2% for the second.

Compared with `COc1ccc(-n2nnc3c(=O)n(Cc4cccc(C)c4)cnc32)cc1`, `CCOC(=O)C(C)Sc1ncc(OC)c(Sc2ccc(Cl)cc2)n1` (centres undefined) is higher in inhibition: -11.3% for the first, 7.19% for the second.

First: CCSc1nnc(-c2ccc(Cl)cc2Cl)o1
Second: COc1ccccc1-c1nnc(SCC(=O)OC(C)C)o1
The inhibition of the first is lower: 4.11% for the first, 58.4% for the second.

For `CCOC(=O)CSc1ncc(-c2ccccc2)cn1`, the inhibition was 15%.
